Experimental data from article PMC7862700, “An all-to-all approach to the identification of sequence-specific readers for epigenetic DNA modifications on cytosine”.

Tests used:
Test in all cases: DAPPL (digital affinity profiling via proximity ligation, sequencing); 10 mM Tris-HCl pH 7.5, 50 mM NaCl, 1 mM DTT, 4% glycerol, room temperature, 30 min; GST-TFs on glutathione beads, 16-mer random dsDNA library, 0.1% formaldehyde crosslink after washing; high values mean tight binding
FEV = target: T1, FEV (Homo sapiens, UniProt Q99581 1-238); settings: protein: recombinant; tags: N-terminal GST; dsDNA, one strand shown
T1 sequence: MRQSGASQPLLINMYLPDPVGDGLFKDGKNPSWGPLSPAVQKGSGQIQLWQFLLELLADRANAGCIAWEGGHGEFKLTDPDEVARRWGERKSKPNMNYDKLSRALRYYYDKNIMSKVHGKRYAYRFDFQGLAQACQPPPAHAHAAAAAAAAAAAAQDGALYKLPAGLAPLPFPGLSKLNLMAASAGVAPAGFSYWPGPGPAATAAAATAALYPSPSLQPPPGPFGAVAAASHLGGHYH
Method in brief: (§1)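 After expression in yeast as GST fusions, human transcription factors were bound to glutathione beads, DNA-barcoded and mixed with a tag-only sample. The pools were incubated with 200 nmole of a 16-mer random double-stranded DNA library in Tris/NaCl/DTT/glycerol buffer (30 min, room temperature), washed and crosslinked with 0.1% formaldehyde. Proximity ligation with BsaI/T4 ligase ran for 1 h at 37 °C, before PCR amplification and sequencing on an Illumina NextSeq500. Binding signal is a hexamer's read frequency for a factor divided by its frequency for the tag-only sample.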

ETV5 = ETV5 (Homo sapiens, UniProt P41161 1-510); settings: protein: recombinant; tags: N-terminal GST; dsDNA, one strand shown
Method in brief: as §1

HSF1 = HSF1 (Homo sapiens, UniProt Q00613 1-529); settings: protein: recombinant; tags: N-terminal GST; chain copies: 3; dsDNA, one strand shown
Method in brief: as §1

SPIC = target: T2, SPIC (Homo sapiens, UniProt Q8N5J4 1-248); settings: protein: recombinant; tags: N-terminal GST; dsDNA, one strand shown
T2 sequence: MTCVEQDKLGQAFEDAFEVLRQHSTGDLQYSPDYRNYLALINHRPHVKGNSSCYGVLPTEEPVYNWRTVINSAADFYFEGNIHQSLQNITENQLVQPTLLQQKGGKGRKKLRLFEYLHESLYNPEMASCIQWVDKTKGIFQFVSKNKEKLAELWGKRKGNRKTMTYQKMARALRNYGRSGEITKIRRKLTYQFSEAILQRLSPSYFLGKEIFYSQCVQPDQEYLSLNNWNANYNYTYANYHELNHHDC
Method in brief: as §1

ELF4 = ELF4 (Homo sapiens, UniProt Q99607 1-663); settings: protein: recombinant; tags: N-terminal GST; dsDNA, one strand shown
Method in brief: as §1

ELK4 = target: T3, ELK4 (Homo sapiens, UniProt P28324-2 1-405); settings: protein: recombinant; tags: N-terminal GST; dsDNA, one strand shown
T3 sequence: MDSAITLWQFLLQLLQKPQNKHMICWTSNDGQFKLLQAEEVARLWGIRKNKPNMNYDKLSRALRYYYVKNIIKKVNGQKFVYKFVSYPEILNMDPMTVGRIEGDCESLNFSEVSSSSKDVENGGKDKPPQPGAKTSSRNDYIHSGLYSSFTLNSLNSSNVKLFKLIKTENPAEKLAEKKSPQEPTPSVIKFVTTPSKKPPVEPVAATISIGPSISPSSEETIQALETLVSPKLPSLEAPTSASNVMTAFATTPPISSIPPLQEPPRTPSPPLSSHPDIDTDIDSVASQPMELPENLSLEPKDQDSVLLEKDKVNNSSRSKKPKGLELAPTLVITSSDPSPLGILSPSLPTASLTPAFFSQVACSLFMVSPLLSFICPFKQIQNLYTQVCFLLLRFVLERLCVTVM
Method in brief: as §1

ETV2 = target: T4, ETV2 (Homo sapiens, UniProt O00321 1-342); settings: protein: recombinant; tags: N-terminal GST; dsDNA, one strand shown
T4 sequence: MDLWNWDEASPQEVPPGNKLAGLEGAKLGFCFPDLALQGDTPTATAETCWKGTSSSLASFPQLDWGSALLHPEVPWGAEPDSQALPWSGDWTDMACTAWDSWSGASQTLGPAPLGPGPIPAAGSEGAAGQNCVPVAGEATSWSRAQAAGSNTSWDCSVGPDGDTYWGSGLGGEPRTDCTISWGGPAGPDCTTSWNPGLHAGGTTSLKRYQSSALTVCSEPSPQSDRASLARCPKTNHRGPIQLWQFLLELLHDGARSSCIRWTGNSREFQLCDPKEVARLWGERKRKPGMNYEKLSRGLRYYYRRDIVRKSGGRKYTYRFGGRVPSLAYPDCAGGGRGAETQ
Method in brief: as §1

ELF3 = target: T5, ELF3 (Homo sapiens, UniProt P78545 1-371); settings: protein: recombinant; tags: N-terminal GST; dsDNA, one strand shown
T5 sequence: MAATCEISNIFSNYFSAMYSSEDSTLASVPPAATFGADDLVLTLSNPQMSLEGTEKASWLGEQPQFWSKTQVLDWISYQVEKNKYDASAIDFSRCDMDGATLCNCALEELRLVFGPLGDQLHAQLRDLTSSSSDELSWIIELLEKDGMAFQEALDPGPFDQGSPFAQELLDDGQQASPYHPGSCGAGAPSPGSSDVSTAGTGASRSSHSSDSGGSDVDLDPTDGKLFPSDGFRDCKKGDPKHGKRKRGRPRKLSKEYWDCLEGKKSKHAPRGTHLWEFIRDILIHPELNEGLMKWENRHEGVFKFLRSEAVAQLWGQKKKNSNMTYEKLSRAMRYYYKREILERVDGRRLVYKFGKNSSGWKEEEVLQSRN
Method in brief: as §1

CRX = CRX (Homo sapiens, UniProt O43186 1-299); settings: protein: recombinant; tags: N-terminal GST; dsDNA, one strand shown
Method in brief: as §1

ETV1 = ETV1 (Homo sapiens, UniProt P50549 1-477); settings: protein: recombinant; tags: N-terminal GST; dsDNA, one strand shown
Method in brief: as §1

ERF = target: T6, ERF (Homo sapiens, UniProt P50548 1-548); settings: protein: recombinant; tags: N-terminal GST; dsDNA, one strand shown
T6 sequence: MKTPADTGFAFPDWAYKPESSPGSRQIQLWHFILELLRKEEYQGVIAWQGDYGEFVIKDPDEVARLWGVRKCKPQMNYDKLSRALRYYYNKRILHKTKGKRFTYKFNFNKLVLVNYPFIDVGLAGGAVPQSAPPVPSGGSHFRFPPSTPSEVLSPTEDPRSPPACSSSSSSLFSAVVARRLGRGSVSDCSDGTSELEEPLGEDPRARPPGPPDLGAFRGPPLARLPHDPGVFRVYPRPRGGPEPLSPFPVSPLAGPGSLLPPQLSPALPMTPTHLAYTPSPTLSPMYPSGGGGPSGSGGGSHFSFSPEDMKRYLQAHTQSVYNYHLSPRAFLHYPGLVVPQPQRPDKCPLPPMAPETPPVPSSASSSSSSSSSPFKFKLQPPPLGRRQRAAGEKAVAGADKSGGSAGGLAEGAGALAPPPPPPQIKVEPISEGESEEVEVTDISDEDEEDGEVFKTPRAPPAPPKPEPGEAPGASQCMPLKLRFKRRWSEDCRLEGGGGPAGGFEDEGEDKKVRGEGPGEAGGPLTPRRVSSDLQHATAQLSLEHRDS
Method in brief: as §1

ETV3L = target: T7, ETV3L (Homo sapiens, UniProt Q6ZN32 1-361); settings: protein: recombinant; tags: N-terminal GST; dsDNA, one strand shown
T7 sequence: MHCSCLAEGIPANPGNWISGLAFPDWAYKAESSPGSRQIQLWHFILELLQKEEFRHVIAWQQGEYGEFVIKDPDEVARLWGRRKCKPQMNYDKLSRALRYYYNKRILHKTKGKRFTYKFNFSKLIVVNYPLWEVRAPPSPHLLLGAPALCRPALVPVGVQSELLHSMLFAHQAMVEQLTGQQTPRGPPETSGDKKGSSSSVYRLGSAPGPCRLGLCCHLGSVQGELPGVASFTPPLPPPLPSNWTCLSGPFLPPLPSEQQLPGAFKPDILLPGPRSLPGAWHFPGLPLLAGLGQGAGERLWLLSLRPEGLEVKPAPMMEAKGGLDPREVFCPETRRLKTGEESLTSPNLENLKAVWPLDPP
Method in brief: as §1

ETS2 = target: T8, ETS2 (Homo sapiens, UniProt P15036 1-469); settings: protein: recombinant; tags: N-terminal GST; dsDNA, one strand shown
T8 sequence: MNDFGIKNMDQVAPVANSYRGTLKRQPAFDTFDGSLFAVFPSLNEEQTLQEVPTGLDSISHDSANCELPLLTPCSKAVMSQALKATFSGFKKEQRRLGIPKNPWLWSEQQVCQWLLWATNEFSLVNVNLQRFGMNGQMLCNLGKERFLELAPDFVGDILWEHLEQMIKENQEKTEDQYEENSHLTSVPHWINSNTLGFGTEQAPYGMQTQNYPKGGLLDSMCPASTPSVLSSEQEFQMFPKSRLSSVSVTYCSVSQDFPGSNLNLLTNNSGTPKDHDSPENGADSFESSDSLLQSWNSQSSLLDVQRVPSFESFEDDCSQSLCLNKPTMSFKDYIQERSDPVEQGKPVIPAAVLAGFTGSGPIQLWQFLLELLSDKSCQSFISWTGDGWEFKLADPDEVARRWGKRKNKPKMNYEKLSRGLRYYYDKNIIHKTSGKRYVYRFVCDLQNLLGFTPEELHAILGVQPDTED
Method in brief: as §1

SPDEF = target: T9, SPDEF (Homo sapiens, UniProt O95238 1-335); settings: protein: recombinant; tags: N-terminal GST; dsDNA, one strand shown
T9 sequence: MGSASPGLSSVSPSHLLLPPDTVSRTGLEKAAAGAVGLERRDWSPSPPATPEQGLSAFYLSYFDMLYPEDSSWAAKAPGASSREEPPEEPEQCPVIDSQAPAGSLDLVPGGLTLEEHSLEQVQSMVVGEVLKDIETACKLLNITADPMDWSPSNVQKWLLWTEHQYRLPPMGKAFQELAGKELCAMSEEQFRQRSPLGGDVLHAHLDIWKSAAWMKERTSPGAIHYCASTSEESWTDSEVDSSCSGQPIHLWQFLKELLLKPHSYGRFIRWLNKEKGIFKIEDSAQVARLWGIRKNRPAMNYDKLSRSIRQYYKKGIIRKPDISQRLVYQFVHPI
Method in brief: as §1

ETV7 = target: T10, ETV7 (Homo sapiens, UniProt Q9Y603 1-341); settings: protein: recombinant; tags: N-terminal GST; dsDNA, one strand shown
T10 sequence: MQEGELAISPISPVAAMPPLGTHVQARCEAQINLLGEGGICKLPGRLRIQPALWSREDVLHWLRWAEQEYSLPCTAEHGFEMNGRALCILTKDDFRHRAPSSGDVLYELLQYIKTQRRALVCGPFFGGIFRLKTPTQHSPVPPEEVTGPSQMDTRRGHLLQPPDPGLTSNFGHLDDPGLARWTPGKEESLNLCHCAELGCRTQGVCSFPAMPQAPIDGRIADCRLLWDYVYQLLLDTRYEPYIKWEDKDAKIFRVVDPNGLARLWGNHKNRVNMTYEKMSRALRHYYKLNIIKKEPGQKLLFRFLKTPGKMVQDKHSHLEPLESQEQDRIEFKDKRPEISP
Method in brief: as §1

ELF5 = target: T11, ELF5 (Homo sapiens, UniProt Q9UKW6-2 1-255); settings: protein: recombinant; tags: N-terminal GST; dsDNA, one strand shown
T11 sequence: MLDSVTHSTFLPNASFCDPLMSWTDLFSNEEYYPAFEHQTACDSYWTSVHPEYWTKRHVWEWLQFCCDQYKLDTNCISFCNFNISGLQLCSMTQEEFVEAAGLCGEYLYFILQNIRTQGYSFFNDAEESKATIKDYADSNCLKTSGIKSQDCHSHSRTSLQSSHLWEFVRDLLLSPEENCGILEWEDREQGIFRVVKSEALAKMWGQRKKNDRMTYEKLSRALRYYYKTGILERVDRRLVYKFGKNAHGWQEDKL
Method in brief: as §1

ETV3 = target: T12, ETV3 (Homo sapiens, UniProt P41162-2 1-143); settings: protein: recombinant; tags: N-terminal GST; dsDNA, one strand shown
T12 sequence: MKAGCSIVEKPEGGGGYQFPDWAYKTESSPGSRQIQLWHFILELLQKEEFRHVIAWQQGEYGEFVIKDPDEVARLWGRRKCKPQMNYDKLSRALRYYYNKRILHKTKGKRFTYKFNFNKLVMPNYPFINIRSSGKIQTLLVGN
Method in brief: as §1

ETV6 = ETV6 (Homo sapiens, UniProt P41212 1-452); settings: protein: recombinant; tags: N-terminal GST; dsDNA, one strand shown
Method in brief: as §1

CRX, sequence (O43186 whole entry): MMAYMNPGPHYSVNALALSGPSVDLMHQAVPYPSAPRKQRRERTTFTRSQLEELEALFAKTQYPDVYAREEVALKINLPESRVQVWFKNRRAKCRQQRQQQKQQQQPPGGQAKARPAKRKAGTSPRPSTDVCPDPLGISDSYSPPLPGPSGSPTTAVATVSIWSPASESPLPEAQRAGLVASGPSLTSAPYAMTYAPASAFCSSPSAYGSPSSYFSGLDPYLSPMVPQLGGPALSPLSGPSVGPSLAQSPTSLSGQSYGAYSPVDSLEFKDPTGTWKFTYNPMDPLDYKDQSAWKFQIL
ETV5, sequence (P41161 whole entry): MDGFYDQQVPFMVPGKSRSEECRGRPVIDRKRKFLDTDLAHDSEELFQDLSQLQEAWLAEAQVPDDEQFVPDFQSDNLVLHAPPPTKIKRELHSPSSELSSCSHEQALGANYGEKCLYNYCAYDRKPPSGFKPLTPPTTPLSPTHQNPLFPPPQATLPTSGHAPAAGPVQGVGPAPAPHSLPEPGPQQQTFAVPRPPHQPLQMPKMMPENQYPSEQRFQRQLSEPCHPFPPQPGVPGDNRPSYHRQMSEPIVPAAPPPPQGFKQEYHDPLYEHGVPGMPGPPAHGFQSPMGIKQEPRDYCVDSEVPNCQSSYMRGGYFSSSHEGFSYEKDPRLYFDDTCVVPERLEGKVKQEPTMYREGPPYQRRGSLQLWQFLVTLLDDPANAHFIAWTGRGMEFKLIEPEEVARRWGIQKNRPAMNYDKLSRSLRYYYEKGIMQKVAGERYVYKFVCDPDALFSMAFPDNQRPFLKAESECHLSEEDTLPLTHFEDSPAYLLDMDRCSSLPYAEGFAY
ETV1, sequence (P50549 whole entry): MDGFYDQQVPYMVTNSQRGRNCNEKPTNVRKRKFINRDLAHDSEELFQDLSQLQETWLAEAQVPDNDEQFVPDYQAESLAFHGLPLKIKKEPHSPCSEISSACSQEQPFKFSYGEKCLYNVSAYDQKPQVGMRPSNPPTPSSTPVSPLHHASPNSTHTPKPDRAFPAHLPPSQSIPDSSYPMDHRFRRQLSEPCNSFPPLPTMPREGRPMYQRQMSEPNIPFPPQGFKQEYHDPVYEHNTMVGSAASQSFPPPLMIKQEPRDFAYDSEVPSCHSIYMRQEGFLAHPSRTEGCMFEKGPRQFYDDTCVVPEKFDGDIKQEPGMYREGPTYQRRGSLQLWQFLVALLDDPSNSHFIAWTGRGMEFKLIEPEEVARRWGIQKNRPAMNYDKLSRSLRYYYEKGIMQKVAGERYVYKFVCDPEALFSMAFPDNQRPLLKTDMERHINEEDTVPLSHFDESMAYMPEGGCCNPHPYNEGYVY
ETV6, sequence (P41212 whole entry): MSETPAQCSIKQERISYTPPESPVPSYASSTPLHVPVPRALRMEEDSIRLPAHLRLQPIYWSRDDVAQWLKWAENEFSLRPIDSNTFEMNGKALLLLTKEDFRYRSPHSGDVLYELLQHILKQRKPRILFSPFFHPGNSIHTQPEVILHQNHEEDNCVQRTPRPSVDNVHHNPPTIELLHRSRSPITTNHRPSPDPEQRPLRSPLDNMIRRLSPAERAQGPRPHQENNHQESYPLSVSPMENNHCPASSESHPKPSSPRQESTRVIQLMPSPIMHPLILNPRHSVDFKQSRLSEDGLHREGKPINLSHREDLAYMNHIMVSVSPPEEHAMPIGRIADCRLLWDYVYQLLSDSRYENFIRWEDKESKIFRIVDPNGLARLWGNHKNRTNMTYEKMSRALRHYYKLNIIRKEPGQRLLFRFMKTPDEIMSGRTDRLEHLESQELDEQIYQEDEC
HSF1, sequence (Q00613 whole entry): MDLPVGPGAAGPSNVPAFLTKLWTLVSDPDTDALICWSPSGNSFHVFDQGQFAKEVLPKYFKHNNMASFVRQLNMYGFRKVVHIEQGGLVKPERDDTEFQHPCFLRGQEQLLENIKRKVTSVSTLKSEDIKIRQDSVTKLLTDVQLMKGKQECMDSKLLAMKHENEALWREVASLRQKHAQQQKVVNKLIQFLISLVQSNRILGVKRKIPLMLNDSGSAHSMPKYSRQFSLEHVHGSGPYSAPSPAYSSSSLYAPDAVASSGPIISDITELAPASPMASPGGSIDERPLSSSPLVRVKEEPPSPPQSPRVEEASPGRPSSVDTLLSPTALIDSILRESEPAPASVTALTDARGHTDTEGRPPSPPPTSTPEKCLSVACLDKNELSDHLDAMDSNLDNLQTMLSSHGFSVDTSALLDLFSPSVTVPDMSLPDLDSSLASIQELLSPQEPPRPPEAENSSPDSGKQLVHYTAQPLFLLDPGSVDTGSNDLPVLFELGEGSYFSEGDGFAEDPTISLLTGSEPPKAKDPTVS
ELF4, sequence (Q99607 whole entry): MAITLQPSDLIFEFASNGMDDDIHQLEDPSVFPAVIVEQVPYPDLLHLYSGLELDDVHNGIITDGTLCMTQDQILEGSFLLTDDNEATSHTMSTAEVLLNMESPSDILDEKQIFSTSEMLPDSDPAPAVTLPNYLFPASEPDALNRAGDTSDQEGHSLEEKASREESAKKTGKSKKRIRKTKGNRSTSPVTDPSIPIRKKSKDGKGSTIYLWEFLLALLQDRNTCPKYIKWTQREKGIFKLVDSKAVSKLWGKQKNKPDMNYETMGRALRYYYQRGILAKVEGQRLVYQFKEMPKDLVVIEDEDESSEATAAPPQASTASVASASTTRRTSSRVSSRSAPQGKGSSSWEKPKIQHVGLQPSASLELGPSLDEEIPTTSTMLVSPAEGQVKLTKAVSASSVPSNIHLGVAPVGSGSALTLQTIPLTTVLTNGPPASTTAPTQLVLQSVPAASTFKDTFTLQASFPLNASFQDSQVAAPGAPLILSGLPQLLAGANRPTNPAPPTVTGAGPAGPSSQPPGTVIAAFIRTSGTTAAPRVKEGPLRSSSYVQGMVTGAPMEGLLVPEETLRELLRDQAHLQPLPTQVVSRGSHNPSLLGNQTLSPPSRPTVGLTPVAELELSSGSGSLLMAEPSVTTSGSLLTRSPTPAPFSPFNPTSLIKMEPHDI

Sequence: GCTAAA
- binding signal (FEV): 1.05 fold enrichment (6-mer frequency, TF over GST control)
- binding signal (ETV5): 1.15 fold enrichment (6-mer frequency, TF over GST control)
- binding signal (HSF1): 1.17 fold enrichment (6-mer frequency, TF over GST control)
- binding signal (SPIC): 1.09 fold enrichment (6-mer frequency, TF over GST control)
- binding signal (ELF4): 1.06 fold enrichment (6-mer frequency, TF over GST control)
- binding signal (ELK4): 1.11 fold enrichment (6-mer frequency, TF over GST control)
- binding signal (ETV2): 1.12 fold enrichment (6-mer frequency, TF over GST control)
- binding signal (ELF3): 1.07 fold enrichment (6-mer frequency, TF over GST control)
- binding signal (CRX): 1.4 fold enrichment (6-mer frequency, TF over GST control)
- binding signal (ETV1): 1.26 fold enrichment (6-mer frequency, TF over GST control)
- binding signal (ERF): 1.19 fold enrichment (6-mer frequency, TF over GST control)
- binding signal (ETV3L): 1.15 fold enrichment (6-mer frequency, TF over GST control)
- binding signal (ETS2): 1.13 fold enrichment (6-mer frequency, TF over GST control)
- binding signal (SPDEF): 1.08 fold enrichment (6-mer frequency, TF over GST control)
- binding signal (ETV7): 1.08 fold enrichment (6-mer frequency, TF over GST control)
- binding signal (ELF5): 1.04 fold enrichment (6-mer frequency, TF over GST control)
- binding signal (ETV3): 1.13 fold enrichment (6-mer frequency, TF over GST control)
- binding signal (ETV6): 1.08 fold enrichment (6-mer frequency, TF over GST control)
